An excerpt weighted towards active compounds, which were near 4.6% of everything screened.
TRHR agonist: agonists of human TRH receptor; P34981; TRHR cells, calcium flux fluo-8, FDSS agonist mode; activation, % at 2 µM; actives 0.18% (n = 360,000); AID 493084; note: 0% is about no effect
Target sequence (P34981 whole entry, looked up): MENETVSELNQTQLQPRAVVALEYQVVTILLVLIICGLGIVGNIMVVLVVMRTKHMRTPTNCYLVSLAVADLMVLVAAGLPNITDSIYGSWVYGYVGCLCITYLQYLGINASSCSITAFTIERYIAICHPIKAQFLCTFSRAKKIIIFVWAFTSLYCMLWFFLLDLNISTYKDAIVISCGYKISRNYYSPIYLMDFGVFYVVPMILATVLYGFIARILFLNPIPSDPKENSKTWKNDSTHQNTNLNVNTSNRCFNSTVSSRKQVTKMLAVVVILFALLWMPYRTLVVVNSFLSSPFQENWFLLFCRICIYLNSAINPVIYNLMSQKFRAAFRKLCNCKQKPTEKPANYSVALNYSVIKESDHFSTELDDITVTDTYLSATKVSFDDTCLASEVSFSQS
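TRHR-expressing cells, plated overnight in medium with 10% serum, were loaded with fluo-8 calcium dye at room temperature. After a 10 s baseline, library compound was pin-added and calcium release was recorded kinetically (ex 480/em 530) as agonist response.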
TRHR enhancer: allosterically enhances the human TRH receptor; AID 493056; TRHR cells, fluo-8 calcium fluorescence, EC20 TRH enhancement; P34981; actives 0.66% (n = 360,000); enhancement, % at 2 µM; in the data active = enhancement above about 30%; note: 0% is about no effect
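TRHR-expressing cells loaded with fluo-8 calcium dye were read kinetically (ex 480/em 530) during compound addition, then stimulated with an EC20 of TRH (10 nM final). Enhancement of the Gq-mediated intracellular calcium response was scored.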
D1 antag: antagonists of human D1 dopamine receptor | P21728 | HEK293 TREx D1 cells, calcium flux, dopamine EC80; stronger effect = lower value | activity change, negative = inhibition, % at 10 µM | actives 3.2% (n = 360,000); in the data active = activity change below about -30%; note: % is set by controls: 0 for no effect and ±100 for the full control effect
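Inducible Hek293 Trex D1 cells (tetracycline, overnight, 30 C). Calcium dye 30–90 min RT. Antagonist mode: EC80 dopamine added after 180 s compound read.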
D1 ag: agonists of human D1 dopamine receptor. activation, % at 2 µM. HEK293 T-REx D1 cells, calcium flux, agonist mode. actives 1% (n = 360,000); note: 0% is about no effect
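Tetracycline-induced HEK293 TREx D1 cells, force-coupled to calcium signalling, were dye-loaded with a no-wash calcium kit. Compound was pin-added after a 10 s baseline. Fluorescence was read kinetically at 1 cycle/s for 180 s, with calcium rises flagged as agonism.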
D1 PAM: enhances dopamine response at the human D1 receptor; HEK293 TREx D1 cells, calcium flux, dopamine EC20 potentiation; potentiation, % at 10 µM; actives 0.036% (n = 360,000); in the data active = potentiation above about 30%; note: 0% is about no effect
* = called active by the depositor; · = no result given; ! = not confirmed by another sample. Cut-off read from the data, not from the text of the source, unless noted: active = activation above about 30%; inactive = the rest.

SMILES	TRHR agonist	TRHR enhancer	D1 antag	D1 ag	D1 PAM
Cc1ccc(NC(=O)c2oc3ccc(S(=O)(=O)N4CCCCC4)cc3c2C)cc1C	0	-3	-31*	-2	-1
CC12CCC(=O)N1C(C(=O)NNC(=O)c1ccccc1Cl)CS2 (centres undefined)	0	4	-52*	1	-6
COc1ccc(CNC(=O)COC(=O)Cc2ccc(Cl)cc2Cl)cc1	-2	3	-47*	17	-4
COc1ccc(NC(=O)Nc2ccccc2F)c(C)c1	0	18	-37*	2	-3
Cc1cccc(N2CCN(S(=O)(=O)c3ccc(S(=O)(=O)N4CCCC4)cc3)CC2)c1C	0	-6	-2	3	2
CC(C)N1CCc2c(sc(NC(=O)c3ccc(C(=O)c4ccccc4)cc3)c2C(N)=O)C1	8	1	8	14	-6
Cc1cc(C)cc(NC(=O)N2CCN(C(=O)c3nsc4ccccc34)CC2)c1	-1	5	9	0	5
CS(=O)(=O)Nc1ccc(C(=O)NCc2ccccn2)cc1	0	1	15	6	-9
CCOc1ccc(N(C)S(=O)(=O)c2ccc3[nH]cc(C(=O)NCC(OC)OC)c(=O)c3c2)cc1	0	3	0	3	-6
O=C(/C=C/c1cccc([N+](=O)[O-])c1)N1CCN(Cc2ccc3c(c2)OCO3)CC1	-1	-5	-34*	2	-9
COc1ccc(C(=O)Nc2ccc(C(=O)Nc3cccc(C)c3)cc2)cc1	0	0	-31*	2	-5
COC(=O)c1c(C)oc(C)c1S(=O)(=O)N(C)C1CCCCC1	-2	-1	-46*	1	-2
O=c1oc2ccc3ccccc3c2cc1-c1nnc(Nc2ccc(Cl)cc2Cl)s1	0	-2	-8	0	0
COc1ccc(CCNC(=O)Cn2c(=O)n(-c3ccc(F)cc3F)c(=O)c3sccc32)cc1OC	-1	2	-36*	0	-6
Cc1ccc2cc(CN(Cc3nnnn3Cc3ccco3)CC3CCCO3)c(=O)[nH]c2c1C (centres undefined)	0	-2	-35*	-2	0
CCc1ccc(OC2=NS(=O)(=O)c3ccccc32)cc1	1	8	·	-2	-4
CCCOc1ccc(/C=C/C(=O)Nc2sc(C)c(C)c2C(=O)OCC)cc1OC	0	0	-13	1	1
O=S(=O)(c1ccc2c(c1)OCCO2)N1CCN(S(=O)(=O)c2cccc(Cl)c2F)CC1	0	0	5	8	-4
CCOc1ccc(C(=O)C(C)OC(=O)c2nc(Cl)ccc2Cl)cc1 (centres undefined)	-1	0	-24	35*	3
O=C(CSc1nccn1Cc1ccco1)Nc1cccc(F)c1	-1	1	0	31*!	1
Cc1ccc(NC(=O)c2ccc(NC(=O)N3CCSc4nc(C)cc(C)c43)cc2)c(Cl)c1	-1	0	-17	2	-2
O=C(N/N=C/C(Br)=C/c1ccccc1)C1CC1	0	-8	-41*	2	-6
CCSc1ncc(Cl)c(C(=O)Nc2c(C(=O)Nc3ccccc3)oc3ccccc23)n1	0	3	-9	1	-2
COc1ccc(C(CNC(=O)c2ccc(Cl)c(S(=O)(=O)N3CCCC3)c2)N2CCCC2)cc1 (centres undefined)	0	-4	5	6	11
COc1ccc(CCN(C)C(=O)Cc2ccc(-c3ccccc3)cc2)cc1OC	1	-3	-31*	10	-2
SMILES	TRHR agonist	TRHR enhancer	D1 antag	D1 ag	D1 PAM
O=C(Nc1ccc(Cl)cc1)c1cncs1	-1	1	-47*	1	-7
CCN(CC)CCCOc1ccc(C)cc1Br	0	-5	-38*	4	-9
Cc1ccc(Nc2nc(C)c(NC(=O)c3ccc(C)cc3)c(Nc3ccc(C)cc3)n2)cc1	-1	4	-13	2	6
Cc1ccccc1CCNC(=O)C1CCCN(c2cnccn2)C1 (centres undefined)	0	-6	4	-1	0
O=C(c1ccc(F)cc1)N1CCN(Cc2ccccc2)CC1	0	2	-3	4	-4
CC(=O)N1N=C(c2ccc(C)cc2)OC1c1cccnc1 (centres undefined)	0	1	-32*	1	-2
Cc1ccc(C(=O)Nc2ccc3oc(-c4cc(Br)ccc4Cl)nc3c2)cc1	0	-10	0	1	0
C[C@@H](C(=O)Nc1ccc2ccccc2c1)[C@@H]1C[C@@]1(C)[C@@H](NC(=O)c1cnccn1)c1ccccc1	0	4	-30*	6	-1
COc1ccc(Nc2cc(C(=O)NCCCN3CCOCC3)c3ccccc3n2)c(OC)c1	2	-3	0	0	1
O=C(Cc1ccc(F)cc1)NCCc1csc(-c2cccc(F)c2)n1	0	5	13	0	2
CNC(=O)c1ccc(Nc2nnc(-c3ccc(C)c(S(=O)(=O)NC(C)(C)C)c3)c3ccccc23)cc1	0	-5	-7	-1	-2
CC1CCC(C(C)C)C(OCC(O)CNC(C)c2ccccc2)C1 (centres undefined)	-1	2	43	33*	-1
Cc1ccccc1NC(=O)Cn1nc(-c2ccc(F)cc2)c2cnc3ccccc3c21	0	-1	-37*	3	-6
Cc1ccc(OCC(=O)NCCNC(=O)c2cnccn2)cc1C	-1	2	-7	39*	-3
Cc1cc(C(C)(C)C)cc(S(=O)(=O)Nc2cccc(C(=O)O)c2)c1C	0	-2	-18	1	-8
Cc1cc2c(s1)c1cnn(Cc3cccc(Cl)c3)c(=O)c1n2C	1	6	-5	2	0
C#CCOCCOCCOCCNc1nc(N2CCN(C(=O)CCCCCCCCCCNC(=O)Cn3cc(CCCCCN)nn3)CC2)nc(N2CCN(C(=O)CCCCCCCCCCNC(=O)[C@H]([C@@H](C)CC)n3cc(CCCCCN)nn3)CC2)n1	9	4	110	43*	20
COc1ccc(/C=N/Nc2ncnc3c2[nH]c2ccccc23)c(OC)c1OC	0	-4	-5	5	-2
CC(C)(C)NC(=O)C(c1ccccn1)N(C(=O)c1csnn1)C1CCCCC1 (centres undefined)	0	2	-8	4	1
COc1cc(O)c(C(CC(=O)N2CCCCC2)c2cc(OC)c(OC)c(OC)c2)c(OC)c1 (centres undefined)	0	-1	-10	7	-3
N#Cc1c(C(F)(F)F)cc(-c2ccc(Cl)c(Cl)c2)nc1SCCN1CCOCC1	1	-8	-5	4	-8
CC(OC(=O)CN1C(=O)NC2(CCCC2)C1=O)C(=O)Nc1cccc(Cl)c1Cl (centres undefined)	1	2	-51*	1	-11
Cc1nc(NC(=O)C2CC2)sc1C(=O)Nc1ccc(Br)cc1	0	-9	-1	-1	3
CC(C)(C)OC(=O)N1CCC(c2nnc(SCc3ccccc3F)o2)CC1	-2	-2	4	10	-4

Compound activity deposited in PubChem BioAssay by National Center for Advancing Translational Sciences (NCATS).
